Results on 40 compounds are retold here after PubChem BioAssay (NCATS).

Results filed as inconclusive are left out. A call without a number means that no potency is given here. Calls of active or inactive are those of the source. The call rests on the fitted dose curve; in most records, active means well fitted cell-killing curve with a large enough effect; inconclusive means small, poorly fitted or top-dose-only effect; inactive means flat fitted curve, though single readings scatter.
Potency means the concentration at half of the fitted maximal effect.

The nature of the test: Quantitative highthroughput screen to assess conditional lethalithy of NOMO1 cells grown in RPMI1640 with dialyzed fetal bovine serum (RPMI+ds) (AID 1963877). Further: nearly all actives have a fitted effect of over 30% in size. The settings on record: NOMO1 in RPMI+dialyzed FBS viability, ATP luminescence, 48 h; series mostly up to 45.8 µM. The text has this:
Assay Provider: Jason Cantor Ph.D.
Department of Biochemistry
University of Wisconsin-Madison, Madison, WI, USA
Chemical screening studies have identified drug sensitivities across hundreds of cancer cell lines but most putative therapeutics fail to translate. Discovery and development of drug candidates in models that more accurately reflect nutrient levels in human blood is a major challenge. Here we performed high-throughput screens in conventional versus Human Plasma-Like Medium (HPLM) to identify compounds that were "missed" when screening using the artificial culture condition. Sets of conditional anticancer compounds spanned phases of clinical development and included non-oncology drugs were assessed. […] We also traced conditional phenotypes for several chemotherapeutics to availability of HPLM-specific metabolites and confirmed others for compounds whose reported targets are encoded by nonessential genes. Our findings establish generalizable strategies for exploiting conditional lethality in HPLM to reveal therapeutic candidates and mechanisms of action in cancer cells.
Described herein are the results of each viability screens against three cell lines: NOMO1 (an acute myeloid leukemia cell line); P12-Ichikawa (a T-cell acute lymphoblastic leukemia); and SEM (a B-cell ALL). Each assay was screened using 3 different cell culture media: homemade human plasma-Like medium with 10% dialyzed fetal bovine serum (HPLM+ds); RPMI1640 with 10% untreated FBS and 5mM glucose (RPMI+s); and RPMI1640 with 10% dialyzed fetal bovine serum and 5 mM glucose (RPMI+ds).
PROTOCOL TABLE (as described by Inglese J, Shamu CE and Guy RK. 2007)
SEQUENCE No. (e.g., 1, 2, 3, etc.); […] (e.g., Cells, Incubation, Reagent, etc.); VALUE and DESCRIPTION.
1; Cells; 5 uL; white, solid bottom 1536-well Greiner assay plate.
2; Compounds; 23 nL; Kalypsis pin tool (Wako USA) equipped with a 1536-well pin head to transfer to the assay plates.
3; Incubation; 48 hours; 37C incubation.
4; Reagent; 3 uL; CellTiter Glo (Promega).
5; Incubation; 5 min, room temperature
6; Detection; Luminescence, Viewlux PerkinElmer.
NOTES (numbers refer to Sequence numbers above)
1. Briefly, 5 ul of cell reagent was dispensed using a Multidrop Combi Dispenser. The NOMO1 and SEM cells were plated at 500 cells/well and the P12-Ichikawa line at 1000 cells/well.
2. After seeding the cells, 23 nL of MIPE 4.1 library compounds (in DMSO) were added to each plate using a Kalypsys 1536 Pintool dispenser. Bortezomib at final concentration of […] and DMSO were added to each plate as positive and negative controls respectively. For each screen, MIPE 4.1 compounds were added over an eleven-point concentration range […] in 3-fold dilutions.
3. Each plate was covered with a stainless steel gasketed lid to prevent evaporation and incubated for 48 hour at 37C, 95% relative humidity, and 5% CO2.
4-5. Three microliter CellTilter-GloTM luminescent substrate mix (Promega) reagent was added to the assay plate and incubated at room temperature for 5 min.
6. The luminescence signal was measured using a ViewLux (PerkinElmer) multiplate reader with a 2 second exposure time per plate. Data for each compound were normalized as percent viability such that measurements for DMSO and the empty well controls in each plate were defined as 100% and 0%, respectively.
With `CC(N[C@H]1C[C@H]1c1ccccc1)c1ccc2c(c1)OCCO2` (stereo not given in full), the Potency entry was “inactive”.

On to `CN1CCN(C(=O)O[C@H]2c3nccnc3C(=O)N2c2ccc(Cl)cn2)CC1`, for which the Potency entry was “inactive”.

`CCOP(=O)(OCC)C(C)NC(=O)N(CCCl)N=O` (stereo not given): the Potency result was “inactive”.

With `CNC(=O)c1ccc(N2C(=S)N(c3ccc(C#N)c(C(F)(F)F)c3)C(=O)C23CCC3)cc1F`, the Potency result was “inactive”.

For the compound `COc1cc(C(=O)N2CC[C@@H](O)[C@@H](N)C2)cc2nc(-c3cc4ccccc4n3CC3CC3)n(C)c12`, the Potency is 1.17 µM (active).

For the compound `CC(=Cc1csc(C)n1)[C@@H]1C[C@H]2O[C@]2(C)CCC[C@H](C)[C@@H](O)[C@@H](C)C(=O)C(C)(C)[C@@H](O)CC(=O)O1`, the Potency entry was “inactive”.

As to `CCNC(=O)C[C@@H]1N=C(c2ccc(Cl)cc2)c2cc(OC)ccc2-n2c(C)nnc21`, the Potency was 9.35 µM (active).

For `CC1=C2C[C@@H]3[C@@H](CC=C4C[C@@H](O)CC[C@@]43C)[C@@H]2CC[C@]12O[C@H]1C[C@H](C)CN[C@H]1[C@H]2C`, the Potency entry was “inactive”.

`Cn1c(CCCC(=O)O)nc2cc(N(CCCl)CCCl)ccc21`: the Potency result is “inactive”.

For `c1cc2c(cc1[C@H]1OC[C@H]3[C@H]1CO[C@H]3c1ccc3c(c1)OCO3)OCO2`, the Potency entry was “inactive”.

Consider `COc1ccc2c(c1)CN(C)CC2c1ccc(Cl)c(Cl)c1` (stereo not given), for which the Potency was 9.35 µM (active).

Turning to `COc1ccc(CC2NCCc3cc(OC)c(OC)cc32)cc1OC` (stereo not given), the Potency entry was “inactive”.

In the case of `CC[C@@]1(O)C(=O)OCc2c1cc1n(c2=O)Cc2cc3ccccc3nc2-1`, the Potency was 0.0662 µM (active).

On to `CCOc1ccccc1-n1c(C(C)N2CCN(C(=O)COc3ccc(Cl)cc3)CC2)nc2ccccc2c1=O` (stereo not given), for which the Potency is 2.63 µM (active).

`O=C(O)c1nn(Cc2ccc(Cl)cc2Cl)c2ccccc12`: the Potency result was “inactive”.

As for `O=C(Oc1ccc([N+](=O)[O-])cc1)N1CCN(Cc2cccc(Oc3ccccc3)c2)CC1`, the Potency entry is “inactive”.

In the case of `CNCC(O)c1ccc(O)cc1` (stereo not given), the Potency result is “inactive”.

Turning to `O=c1[nH]c2ccccc2n1C1CCN(Cc2ccc(-c3[nH]c4cc5ncnc5cc4nc3-c3ccccc3)cc2)CC1`, the Potency result is “inactive”.

For `CC(C)N[C@@H]1CCn2c(=O)[nH]c3cccc(c32)[C@@H]1O`, the Potency result is “inactive”.

Turning to `CCCC(C)(COC(N)=O)COC(=O)NC(C)C` (stereo not given), the Potency result was “inactive”.

For `C[C@H]1CCCC=CC2C[C@H](O)C[C@@H]2[C@H](O)C=CC(=O)O1` (stereo not given in full), the Potency was 0.0012 µM (active).

`CCOC(=O)c1cncn1[C@H](C)c1ccccc1`: the Potency result is “inactive”.

Take `CC(C)(C)[C@]1(O)C[C@@H]2OC(=O)C[C@@]23C(=O)O[C@@H]2OC(=O)[C@H](O)C213` (stereo not given in full): the Potency result was “inactive”.

`COC1=C[C@@H]2[C@@H]3Cc4ccc(OC)c(O)c4[C@]2(CCN3C)CC1=O`: the Potency result is “inactive”.

As for `COc1ccc(N(C(=O)Oc2c(C)cccc2C)c2ccnc(Nc3ccc(N4CCN(C)CC4)cc3)n2)c(OC)c1`, the Potency entry was “inactive”.

Regarding `COc1cc(OC)c(OC)cc1C=O`, the Potency result was “inactive”.

For `CC(=O)N(C)c1cccc(-c2ccnc3c(C(=O)c4cccs4)cnn23)c1`, the Potency entry was “inactive”.

Consider `CC1(N2CCC(n3c([C@@H]4CCCNC4)nc4ccccc43)CC2)CCCCCCC1`, for which the Potency is 16.6 µM (active).

With `O=C(N[C@H]1CN2CCC1CC2)c1ccc(Cl)cc1`, the Potency entry is “inactive”.

For the compound `C=C[C@@H]1CN2CCC1C[C@H]2[C@H](O)c1ccnc2ccccc12` (stereo not given in full), the Potency was 18.7 µM (active).

Consider `C=C[C@@H]1CN2CCC1C[C@@H]2[C@@H](O)c1ccnc2ccccc12` (stereo not given in full), for which the Potency result was “inactive”.

As to `C#CC1(O)CCC2C3CCC4=CC(=O)CCC4(C)C3CCC21C` (stereo not given), the Potency entry was “inactive”.

Regarding `CN1CCN(c2ccc([N+](=O)[O-])c3no[n+]([O-])c23)CC1`, the Potency entry is “inactive”.

Take `CC(C)CC(N(C)C)C1(c2ccc(Cl)cc2)CCC1` (stereo not given): the Potency result is “inactive”.

In the case of `O=C(O)CNC(=O)c1c(O)c2ccccc2n(Cc2ccccc2)c1=O`, the Potency result was “inactive”.

Consider `Fc1ccc(C(OCCN2CCN(CCCc3ccccc3)CC2)c2ccc(F)cc2)cc1`, for which the Potency is 20.9 µM (active).

As to `CC(C)[C@]12O[C@@H]1[C@@H]1O[C@]13[C@]1(O[C@H]1C[C@@H]1C4=C(CC[C@@]13C)C(=O)OC4)[C@H]2O`, the Potency was 0.0012 µM (active).

Turning to `CC[C@@H](C(N)=O)N1CCCC1=O`, the Potency result was “inactive”.

Turning to `Cc1cccc(C)c1NC(=O)CN1CCCC1=O`, the Potency entry was “inactive”.

Turning to `O=c1[nH]c2ccccc2n1CCCN1CCC(n2c(=O)[nH]c3cc(Cl)ccc32)CC1`, the Potency entry is “inactive”.
